Data taken from PubChem BioAssay.
Calls of active or inactive are those of the source.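 Rule for the calls, unless noted: active = inhibition above 20% together with a positive visual image hit; inconclusive = visual image hit but inhibition not above 20%; inactive = no visual image hit.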

Assays:
[1] = inhibitors of TNFa-induced NFkB p65 translocation, primary screen, imaging, HUVEC, MLSMR starter and 10KST1 sets (AID 438); conditions: HUVEC TNFa-induced p65 nuclear translocation; cell count: measured here: nuclei count (cytotoxicity indicator), at 2.08 µM; inhibition: at 2 µM, stronger effect = higher value, 0% TNFa-plus-vehicle, 100% no-TNFa wells;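 note: compound added about 3h40 before a 20 min TNFalpha stimulation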;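 for inhibition: signal is the nuclear over cytoplasmic p65 intensity ratio per well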
[2] = reduction of polyQ htt aggregates in cells – imaging, exon1htt(103Q)mCFP cells, high-content imaging, primary screen (AID 483;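 active = visual image review flags a hit and inhibition of aggregation exceeds 20%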;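 note: compound exposure lasted 3 days before fixation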;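 for nuclei count: percent of the per-plate median nuclei count of sample wells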); conditions: exon1htt(103Q)mCFP cell line, aggregate imaging, at 2 µM; inhibition of aggregation: stronger effect = higher value; nuclei count: measured here: cell count, toxicity
[3] = endothelial E-selectin expression blockers – imaging, HUVEC, immunofluorescence, MLSMR starter and 10KST1 sets, primary screen (AID 487;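 active = visually confirmed hit in the image check and inhibition above 20%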;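 for inhibition: signal is fraction of cell area covered by stained E-selectin grains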;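 for nuclei count: 100% = median nuclei count of all wells on the same plate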); conditions: HUVEC TNFalpha-induced E-selectin immunofluorescence imaging, at 2 µM; inhibition: stronger effect = higher value; nuclei count: measured here: cell number, toxicity
[4] = target: Voltage-gated potassium channel subunit beta-2 (Rattus norvegicus) (UniProt P62483); test: inhibitors of rat Kvbeta2 reductase activity – biochemical, NADPH fluorescence, primary screen (AID 622;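 active = fluorescence slope higher than the sample average by over 3 SD, cut at about -0.22 in these data, passing the limit was not always enough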;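 note: slope of raw intensity against log time taken from 70 to 1610 s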); conditions: recombinant KvBeta, 4-cyanobenzaldehyde reduction, at 10 µM, stronger effect = higher value
Voltage-gated potassium channel subunit beta-2 (Rattus norvegicus), sequence (P62483 whole entry, looked up): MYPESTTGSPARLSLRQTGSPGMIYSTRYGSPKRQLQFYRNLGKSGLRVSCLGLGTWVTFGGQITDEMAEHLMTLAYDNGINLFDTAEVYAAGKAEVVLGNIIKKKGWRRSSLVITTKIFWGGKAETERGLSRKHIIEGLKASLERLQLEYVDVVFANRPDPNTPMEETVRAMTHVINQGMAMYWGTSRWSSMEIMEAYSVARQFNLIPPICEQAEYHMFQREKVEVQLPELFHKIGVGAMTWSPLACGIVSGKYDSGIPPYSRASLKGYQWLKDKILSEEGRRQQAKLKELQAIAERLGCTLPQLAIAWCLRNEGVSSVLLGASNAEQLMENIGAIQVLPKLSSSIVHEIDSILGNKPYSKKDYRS

[5] = target: Voltage-gated potassium channel subunit beta-2 (Rattus norvegicus) (UniProt P62483); test: enhancers of rat Kvbeta2 NADPH turnover – biochemical, NADPH fluorescence, primary screen (AID 623;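 active = NADPH fluorescence slope more negative than the mean of all samples by about 3 SD, 99.7% confidence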;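 note: fluorescence intensity change per second fitted from 20 to 320 s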); conditions: Recombinant KvBeta, NADPH fluorescence decrease slope, 10 min; at 10 µM; stronger effect = lower value
[6] = target: Alpha-2C adrenergic receptor (Homo sapiens) (UniProt P18825); test: compounds altering alpha2C-coupled GIRK flux – cell-based, HEK293 alpha2C/GIRK1/2, thallium flux, primary screen (AID 624;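 active = fluorescence slope after compound addition differing from the mean of all screened samples at 99.7% confidence, in either direction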;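 note: slope of fluorescence ratio to pre-addition baseline per second over 15 to 24 s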); conditions: thallium flux BTC fluorescence, at 10 µM, actives lie on both sides
Alpha-2C adrenergic receptor (Homo sapiens), sequence (P18825 whole entry, looked up): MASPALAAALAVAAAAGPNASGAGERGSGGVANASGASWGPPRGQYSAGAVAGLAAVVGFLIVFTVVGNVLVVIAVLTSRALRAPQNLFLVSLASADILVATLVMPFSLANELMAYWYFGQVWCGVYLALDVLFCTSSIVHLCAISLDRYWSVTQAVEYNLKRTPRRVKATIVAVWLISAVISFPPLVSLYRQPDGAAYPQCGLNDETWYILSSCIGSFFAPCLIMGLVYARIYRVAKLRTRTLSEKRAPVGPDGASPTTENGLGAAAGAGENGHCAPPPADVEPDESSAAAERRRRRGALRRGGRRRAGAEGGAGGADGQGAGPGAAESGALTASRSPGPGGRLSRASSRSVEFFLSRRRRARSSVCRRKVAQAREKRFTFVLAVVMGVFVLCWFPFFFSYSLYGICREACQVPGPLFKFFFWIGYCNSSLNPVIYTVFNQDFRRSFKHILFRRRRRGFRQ

[7] = blockers of RIG-like receptor reporter activation – cell-based, Sendai virus stimulus, luciferase, 10K MLSCN set, TLR/RLR signaling modifier project, primary screen (AID 602276;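 active = inhibition at or above 50% at 10 µM; inactive = inhibition below 50%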;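 note: firefly luciferase from ISG56 promoter only with Renilla not read in this screen; 0% = Sendai virus plus DMSO and 100% = medium plus DMSO without virus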); conditions: HEK293 RL24 IRF3 luciferase reporter, at 10 µM, stronger effect = higher value
[8] = TLR3 IRF3 reporter activation blockers – cell-based, poly I:C stimulus, luciferase, 10K MLSCN set, primary screen (AID 602277;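 active = inhibition of the reporter signal at or above 50%; inactive = inhibition below 50%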); conditions: HEK293-TLR3 RL24 IRF3 luciferase reporter, at 10 µM, stronger effect = higher value

SMILES	cell count [1]	inhibition [1]	inhibition of aggregation [2]	nuclei count [2]	inhibition [3]	nuclei count [3]	fluorescence slope [4]	NADPH fluorescence slope [5]	slope [6]	inhibition [7]	inhibition [8]
COc1ccc(NC(=O)C23CCC(C)(C(=O)C2)C3(C)C)cc1 (stereo not drawn)	606	-7.7% (inactive)	-15.6% (inactive)	103%	-111% (inactive)	108%	-0.6 (inactive)	6.7e-07 (inactive)	0.00539 (inactive)	12.6% (inactive)	17.8% (inactive)
Cc1ccc(C)c(N2CCN(Cc3nnnn3C3CCCCC3)CC2)c1	458	-4.4% (inactive)	-7.6% (inactive)	123%	-49.3% (inactive)	112%	-0.626 (inactive)	-2.5e-05 (inactive)	0.00597 (inactive)	11.6% (inactive)	34.8% (inactive)
Cc1noc(C)c1C(=O)N1CCN(C(=O)c2sc3cc(Cl)ccc3c2Cl)CC1	600	-5.4% (inactive)	0.7% (inactive)	111%	-78.2% (inactive)	100%	-0.328 (inactive)	-6.4e-05 (inactive)	0.00474 (inactive)	8.91% (inactive)	9.68% (inactive)
COC(=O)C1=C(C)NC(C)=C(C(=O)OC)C1C(=O)OC1CCCCC1=O (stereo not drawn)	487	8.7% (inactive)	32.7% (inactive)	87.8%	61.1% (active)	80.2%	-0.425 (inactive)	-3.3e-06 (inactive)	0.00528 (inactive)	1.65% (inactive)	27.7% (inactive)
CCn1c(CNc2ccc(OC)cc2)nnc1SCC(=O)c1ccc(OC)cc1	544	-16.9% (inactive)	1.8% (inactive)	100%	-101% (inactive)	107%	-0.502 (inactive)	7.7e-06 (inactive)	0.00516 (inactive)	10% (inactive)	14.7% (inactive)
Fc1cccc(Nc2ncnc3c2cnn3-c2ccccc2)c1	644	-3.3% (inactive)	0.4% (inactive)	109%	-51.7% (inactive)	127%	-0.57 (inactive)	4.4e-06 (inactive)	0.00538 (inactive)	-54.2% (inactive)	-148% (inactive)
CCOC(=O)c1ccccc1NC(=O)c1c(O)c2ccccc2n(CC)c1=O	649	-12.8% (inactive)	-35.3% (inactive)	101%	20.2% (inactive)	120%	-0.489 (inactive)	-0.000195 (inactive)	0.00747 (inactive)	-2.85% (inactive)	9.26% (inactive)
CCCn1c(SCC(=O)NC(C)(C)C)nnc1C(C)C	603	-6.3% (inactive)	6.5% (inactive)	102%	19.4% (inactive)	99.9%	-0.537 (inactive)	-0.000121 (inactive)	0.00641 (inactive)	13% (inactive)	23.2% (inactive)
CC1Cc2nc(SCC(=O)N3CCCc4ccccc43)n(C)c(=O)c2S1 (stereo not drawn)	647	0.5% (inactive)	-0.9% (inactive)	46.7%	5.3% (inactive)	118%	-0.543 (inactive)	-1.5e-05 (inactive)	0.00618 (inactive)	6% (inactive)	20.4% (inactive)
O=C1C2C3C=CC(C3=C3CCCCC3)C2C(=O)N1c1ccccc1 (stereo not drawn)	512	-10.1% (inactive)	3.7% (inactive)	104%	-29.2% (inactive)	103%	-0.61 (inactive)	-3.9e-06 (inactive)	0.00655 (inactive)	12.4% (inactive)	16% (inactive)
CCC(C)NCC(O)COCc1ccc(Cl)cc1 (stereo not drawn)	296	-2% (inactive)	-4% (inactive)	98.9%	-9.3% (inactive)	86.6%	-0.484 (inactive)	-5.9e-06 (inactive)	0.00563 (inactive)	15.4% (inactive)	20.9% (inactive)
CCOC(=O)C1=C(N)OC2=C(C(=O)CC(C)(C)C2)C1c1ccoc1 (stereo not drawn)	774	-12.9% (inactive)	-14.6% (inactive)	78.3%	-15.3% (inactive)	110%	-0.418 (inactive)	-4e-05 (inactive)	0.00368 (inactive)	3.82% (inactive)	7.84% (inactive)
CCn1cc(SCC(=O)NCC2CCCO2)c2ccccc21 (stereo not drawn)	692	-20.6% (inactive)	8.9% (inactive)	112%	-8.7% (inactive)	102%	-0.4 (inactive)	-4.5e-05 (inactive)	0.00573 (inactive)	3.88% (inactive)	15.1% (inactive)
COc1ccccc1NC(=O)CSc1nnc(-c2ccncc2)o1	469	5.3% (inactive)	-7.5% (inactive)	110%	-23.6% (inactive)	117%	-0.506 (inactive)	1.9e-05 (inactive)	0.00395 (inactive)	-2.18% (inactive)	-9.84% (inactive)
CCCN(CCC)CCCNS(=O)(=O)c1ccc2c(c1)oc(=O)n2C	377	-2.4% (inactive)	6.1% (inactive)	102%	-61.9% (inactive)	112%	-0.432 (inactive)	-9.3e-05 (inactive)	0.00475 (inactive)	16.6% (inactive)	23% (inactive)
CCOC(=O)Cn1c(CN2CCOCC2)nc2c1c(=O)[nH]c(=O)n2C	507	-1% (inactive)	-19.1% (inactive)	102%	-6% (inactive)	118%	-0.601 (inactive)	-4.7e-05 (inactive)	0.00569 (inactive)	15.2% (inactive)	27.7% (inactive)
CC(=O)Nc1ccc(NC(=O)C(C)Oc2ccccc2F)cc1 (stereo not drawn)	321	3.9% (inactive)	9.4% (inactive)	104%	4.3% (inactive)	112%	-0.65 (inactive)	1.9e-05 (inactive)	0.00945 (inactive)	9.2% (inactive)	12.4% (inactive)
COc1ccc(CCNC(=O)CSc2nnnn2-c2ccccc2OC)cc1OC	681	-1.1% (inactive)	1.5% (inactive)	106%	-10.8% (inactive)	109%	-0.531 (inactive)	-5.1e-05 (inactive)	0.00687 (inactive)	15.3% (inactive)	31.8% (inactive)
CC(=O)n1nc(-c2ccco2)nc1SCc1ccccc1	573	2.8% (inactive)	25.1% (inactive)	100%	-122% (inactive)	94.1%	-0.599 (inactive)	1.3e-05 (inactive)	0.00839 (inactive)	-22.5% (inactive)	-108% (inactive)
COc1ccc(NC(=O)c2ccco2)cc1NC(=O)c1cccs1	400	3.8% (inactive)	4.3% (inactive)	95.9%	13.8% (inactive)	92.8%	-0.421 (inactive)	2.6e-05 (inactive)	0.00585 (inactive)	-10.6% (inactive)	-14.2% (inactive)
CCN(CC)c1nc2cc(OC)ccc2cc1C#N	386	-7.8% (inactive)	8.6% (inactive)	101%	-50.8% (inactive)	114%	-0.584 (inactive)	-6.9e-06 (inactive)	0.00563 (inactive)	12.7% (inactive)	41% (inactive)
CN(C)S(=O)(=O)N1CCN(C(=O)N(c2ccccc2)c2ccccc2)CC1	352	-3.3% (inactive)	0% (inactive)	108%	-122% (inactive)	117%	-0.366 (inactive)	-2e-09 (inactive)	0.00704 (inactive)	-19.7% (inactive)	-15.1% (inactive)
OC(CN1CCOCC1)Cn1c(-c2cccc(Cl)c2)nc2ccccc21 (stereo not drawn)	500	-2.9% (inactive)	-7.7% (inactive)	108%	-39.6% (inactive)	112%	-0.598 (inactive)	1.9e-05 (inactive)	0.00704 (inactive)	10.2% (inactive)	32.2% (inactive)
COc1cccc(C=Nc2ccc3c(c2)OCCO3)c1O	301	5.1% (inactive)	9% (inactive)	97.3%	25.8% (inactive)	83.4%	-0.501 (inactive)	-3.1e-05 (inactive)	0.00551 (inactive)	12.6% (inactive)	-2.51% (inactive)
OC1(c2cccc(C(F)(F)F)c2)CCNCC1	370	1.4% (inactive)	-1.7% (inactive)	106%	-19% (inactive)	118%	-0.281 (inactive)	2.4e-05 (inactive)	0.007 (inactive)	18.9% (inactive)	22.1% (inactive)
Cc1nc(NC2=NCN(CCN3CCOCC3)CN2)nc2c(C)cccc12	417	4.5% (inactive)	-1.2% (inactive)	72.4%	-24.5% (inactive)	108%	-0.419 (inactive)	-3.7e-05 (inactive)	0.00391 (inactive)	23.8% (inactive)	41.1% (inactive)
CCCSc1nnc2nc3c(nn12)c1ccccc1n3C	572	4.4% (inactive)	-6.3% (inactive)	109%	5.3% (inactive)	107%	-0.519 (inactive)	-6.9e-05 (inactive)	0.0026 (inactive)	5.91% (inactive)	27.8% (inactive)
Cc1cccc(NC(=O)c2cc3ccccc3o2)c1	549	-23% (inactive)	10.7% (inactive)	103%	15.3% (inactive)	157%	-0.506 (inactive)	1.8e-05 (inactive)	0.00578 (inactive)	-17.2% (inactive)	-74.5% (inactive)
